# Experimental data as given in PubChem BioAssay AID2280 (The Scripps Research Institute Molecular Screening Center, 2010).
# About 1,400 (0.44%) of roughly 320,000 compounds were called active. The entries come from a sample that favours actives as a whole. A number with no mark means an inactive call.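 Rule for the calls: active = percent inhibition above a per-plate cutoff, the plate mean of test compounds plus 3 SD (cut at about 30% in these data); inactive = the rest.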
# Biological target: Female germline-specific tumor suppressor gld-1 (Caenorhabditis elegans) (UniProt Q17339)
# Sequence (Q17339 whole entry, looked up): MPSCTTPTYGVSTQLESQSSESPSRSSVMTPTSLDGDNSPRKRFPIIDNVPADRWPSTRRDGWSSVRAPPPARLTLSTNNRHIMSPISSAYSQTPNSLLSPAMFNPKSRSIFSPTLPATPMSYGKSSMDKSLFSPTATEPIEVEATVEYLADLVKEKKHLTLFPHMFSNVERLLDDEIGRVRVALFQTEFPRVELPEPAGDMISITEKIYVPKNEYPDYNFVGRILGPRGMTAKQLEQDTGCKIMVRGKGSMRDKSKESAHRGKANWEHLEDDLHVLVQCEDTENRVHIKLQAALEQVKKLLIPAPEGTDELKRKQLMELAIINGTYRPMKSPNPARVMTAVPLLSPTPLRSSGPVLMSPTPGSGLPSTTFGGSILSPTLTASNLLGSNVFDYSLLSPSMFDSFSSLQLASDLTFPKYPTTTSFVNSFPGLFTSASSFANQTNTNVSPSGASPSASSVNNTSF
# Assay: GLD-1/TGE RNA complex disruptors, primary screen, biochemical, fluorescence polarization (AID 2280);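 note: 0% = DMSO wells with GLD-1 and probe and 100% = wells lacking GLD-1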
# Details: purified GLD-1 + fluorescein TGE RNA, at 5.96 µM, hits give high values
row,SMILES,inhibition
1,CNS(=O)(=O)c1ccc(NC(=O)C2CC(=O)N(c3ccc(Cl)cc3)C2)cc1 (configuration not stated),1.34%
2,CCOc1ccc(CNC(=O)C2CCC(=O)N2C2CCCC2)cc1OC (configuration not stated),7.99%
3,Cc1ccc(OCC(=O)Nc2ccc(C(=O)O)cc2NC(=O)COc2ccc(C)c(C)c2)cc1C,8.42%
4,CCOc1cc(C2C(C(=O)OC)=CN(C3CCCC3)C=C2C(=O)OC)cc(Br)c1O,44.7% (active)
5,CC(=O)c1c(C)[nH]c(C(=O)CN2C(=O)NC(C)(C)C2=O)c1C,1.35%
6,CCOCC(=O)NCc1ccc2c(c1)cc(C)n2C,25.6%
7,CCOC(=O)C(C)n1cnc2c(nnn2-c2ccc(F)cc2)c1=O (configuration not stated),2.21%
8,CN1C(=O)c2cccc3c(N)ccc(c23)C1=O,198% (active)
9,O=[N+]([O-])c1cc(S(=O)(=O)Nc2cccc(Cl)c2)ccc1N=Nc1c(O)[nH]c2ccccc12,0.17%
10,COc1ccc(OC)c(NC(=O)N[C@H](Cc2ccccc2)C(=O)NN)c1,6.48%
11,O=C(Cn1cnc2ccccc21)Nc1ccccc1-c1ccccc1,1.53%
12,COc1cc(C(=O)N2C(=O)c3cccc(N)c3C2=O)cc(OC)c1OC,10.9%
13,CCCn1c(O)c(CN2CCCC(C)C2)c(C)c(C#N)c1=O (configuration not stated),41.2% (active)
14,COc1cc2c(-c3ccc4c(c3)OCO4)c(-c3ccsc3)oc(=O)c2cc1OC,0.87%
15,COc1ccc2[nH]c(C)c(CCN(Cc3cccs3)C(=S)Nc3ccccc3OC)c2c1,50% (active)
16,COCCn1c(N)c(NCc2ccccc2)c(=O)[nH]c1=O,94.7% (active)
17,CC(C)OC(=O)C(C#N)c1nc2ccccc2nc1N1CCN(Cc2ccccc2)CC1 (configuration not stated),6.85%
18,O=C1N=C2SCCN2/C1=C\c1c(Cl)cccc1Cl,3.87%
19,CCN1CCC2(CCN(Cc3cn[nH]c3-c3ccc(OC)c(F)c3)C2)C1 (configuration not stated),6.39%
20,CC/C(=N/Nc1ccccc1)c1cnnc(SC)n1,2.17%
21,COc1cccc(NC(=O)C(=O)c2cn(CC(=O)N3CCOCC3)c3ccccc23)c1,9.65%
22,O=C1c2ccccc2-c2ncnc3c(N4CCOCC4)cc(N4CCOCC4)c1c23,47.9% (active)

row,SMILES,inhibition
1,CCN1/C(=C\c2ccc3ccccc3[n+]2CC)Sc2cc(C)ccc21,61.6% (active)
2,O=S(=O)(NCCCCCCNS(=O)(=O)c1c(F)cccc1F)c1ccc2c(c1)OCCO2,-2.33%
3,CCC(=O)Nc1ccc(S(=O)(=O)Nc2c(NC)c3ccccc3oc2=O)cc1,0.71%
4,COc1ccc(NC(=O)CN(C)C(=O)c2cc(-c3ccc(C)o3)nc3ccccc23)cc1,1.85%
5,c1ccc(-n2nnnc2N2CCOCC2)cc1,-16.6%
6,Cc1csc(/N=C/N(C)C)c1C#N,7.85%
7,COc1cccc(-c2nc(CS(=O)CC(=O)NCc3ccc(F)cc3)c(C)o2)c1 (configuration not stated),-0.05%
8,Cc1cc(=O)oc2cc(OCC3CC(c4ccccc4Cl)=NO3)ccc12 (configuration not stated),4.3%
9,CC(C)[C@H](NC(=O)N1CCn2c1nc1ccccc12)C(=O)NC1CC1,-3.08%
10,CCn1c(=S)[nH]c2sc3c(c2c1=O)CCCCC3,-5.76%
11,COc1ccc(CNC(=O)Cc2ccc(-c3ccccc3)cc2)cc1OC,11.5%
12,CCCn1c(C2CCCN2c2nc(-c3ccc(OC)cc3)cs2)nc2ccccc21 (configuration not stated),9.35%
13,C=CCSc1nnc2c(n1)-c1cccc3cccc-2c13,-2.48%
14,Cc1cc(NC(=O)CSc2nc3c(cc2C#N)CCCCC3)no1,6.13%
15,COC(=O)CSc1nc2ccccc2c(=O)n1Cc1ccccc1,-3.39%
16,COc1ccc(C)cc1NC(=S)Nc1ccccc1SC,-6.51%
17,CN1CCN(c2ccccc2NC(=O)COc2ccc(C3CCCCC3)cc2)CC1,2.44%
18,Cc1ccccc1Nc1nc(N)nc(CSc2nnc3ccccn23)n1,35.3% (active)
19,CC1(C)CCc2nc(SCc3ccccc3)c(C#N)cc2C1,6.74%
20,CC(C)c1ccc(C2C(C(=O)c3ccco3)=C(O)C(=O)N2CC2CCCO2)cc1 (configuration not stated),4.96%
21,O=C(CSc1ccc2nnc(-c3ccccc3)n2n1)N1CCCc2ccccc21,-1.09%
22,CC(Sc1nnc(-c2cccs2)n1C1CC1)C(=O)NCC1CCCO1 (configuration not stated),-1.09%

row,SMILES,inhibition
1,O=C(NCCSCc1ccccc1)c1ccc(Cl)c(S(=O)(=O)N2CCOCC2)c1,7.47%
2,COC(=O)c1cc(CNC(=O)CC(C)c2ccccc2)ccc1OC (configuration not stated),31.6% (active)
3,CCCOc1ccc(N2C(=O)CC(N(CCc3ccc(S(N)(=O)=O)cc3)C(C)=O)C2=O)cc1 (configuration not stated),-1.23%
4,O=C(NCc1cccs1)C(=O)NCC1OCCCN1S(=O)(=O)c1ccc(F)cc1 (configuration not stated),1.56%
5,CCC(=NC1CC(C)(C)NC(C)(C)C1)C1=C(O)CC(C)(C)CC1=O,0.57%
6,CCOc1cc(/C=C2/N=C(c3ccc(C(C)(C)C)cc3)OC2=O)cc(Cl)c1OS(C)(=O)=O,4.12%
7,C=CCSc1nc2c(c(=O)[nH]c(=O)n2C)n1Cc1ccccc1,-0.99%
8,O=C(COC(=O)CSc1ccccc1)Nc1ccc(F)cc1F,-2.02%
9,O=C(COC(=O)c1cccc(Br)c1)Nc1cccc2c1C(=O)c1ccccc1C2=O,7.63%
10,CCC(C)[C@H](NC(=O)N1CCn2c1nc1ccccc12)C(=O)NCc1ccc(OC)cc1 (some centres not stated),12.5%
11,Cc1ccccc1Nc1nc(N)nc(CSc2ccccc2)n1,6.58%
12,Cc1ccc(OCCNC(=O)CNC(=O)c2ccc(C)c(C)c2)cc1,-0.98%
13,COCCn1c(N)c(N(Cc2ccccc2)C(=O)C2CCCCC2)c(=O)[nH]c1=O,7.47%
14,CCSc1nc2sc3c(c2c(=O)[nH]1)CC(C)(C)OC3,-5.06%
15,Nc1nonc1-c1nc2ccccc2n1Cc1ccc(F)cc1,1.28%
16,COC(=O)c1sc(NC(=S)NC(=O)c2ccc(C)cc2)nc1C,60.9% (active)
17,O=C(O)CCn1c(Cc2ccccc2)nc2ccccc21,-2.47%
18,CC1CN(C(=O)CCC(=O)NCCCN2CCC(Cc3ccccc3)CC2)c2cc(Cl)ccc2O1 (configuration not stated),5.77%
19,CCOC(=O)c1c(N)nn(C(=O)c2ccccc2)c1-c1ccccc1,7.39%
20,O=C(Nc1ccc(Cl)cc1)N1CCc2[nH]c3ccccc3c2C1,7.58%
21,CC(C)N(C(=O)COC(=O)c1ccccc1C(=O)N1CCN(c2ccc(F)cc2)CC1)C(C)C,6.66%
22,CN(C)/C=C(/C(=O)c1ccc(F)cc1)S(=O)(=O)c1ccc(F)cc1,3.44%

row,SMILES,inhibition
1,CN(C)c1ccc(Nc2c3c4c(cccc4n(C)c2=O)C(=O)c2ccccc2-3)cc1,53.9% (active)
2,CCCC(C(=O)n1nc(C)cc1C)C(NS(=O)(=O)c1ccc(C)cc1)c1ccccc1 (configuration not stated),2.32%
3,O=C1c2ccccc2C(=O)c2c1cccc2N1CCN(CCO)CC1,48.6% (active)
4,Cc1ccc(S(=O)(=O)N2CCC3(CC2)OCCO3)c(C)c1,-2.29%
5,Cc1cccc(N2C(=O)SC(SC(=Nc3ccccc3)Nc3ccccc3)C2=O)c1 (configuration not stated),10.3%
6,CCn1c(SCc2ccccc2)nc2cc(OC)c(OC)cc2c1=O,-3.64%
7,CS(=O)(=O)N1CCN(C(=O)CSc2ccccc2)CC1,2.68%
8,O=C(COC(=O)c1ccc(F)cc1)Nc1ccc2c(c1)OCO2,0.03%
9,C1=C(N2CCOCC2)/C(=C/c2nc3ccccc3[nH]2)CC1,72.7% (active)
10,O=C(OCCOCn1cc(Br)c(=O)[nH]c1=O)c1ccccc1,5.67%
11,COc1ccc(-c2nc(CS(=O)CC(=O)NCc3ccccn3)c(C)o2)cc1 (configuration not stated),81.7% (active)
12,Cc1cc(C)n(-c2nc(O)cc(=O)[nH]2)n1,4.97%
13,Cc1ccc(Cn2nnc3c(=O)[nH]c(C4CCN(S(=O)(=O)/C=C/c5ccccc5)CC4)nc32)cc1,1.59%
14,O=c1cc(CO)oc(C(Nc2cccc([N+](=O)[O-])c2)c2ccccn2)c1O (configuration not stated),25.3%
15,C[n+]1ccc(/C=C/c2c[nH]c3ccccc23)cc1,55.5% (active)
16,Cc1ccc(/C=N/NC(=O)CSc2nc3ccccc3o2)cc1,13.4%
17,Brc1ccc(C2=CC(c3ccco3)n3ncnc3N2)cc1 (configuration not stated),158% (active)
18,Cc1cc(C)c(S(=O)(=O)N2CCCC2CNC(=O)c2ccc3c(c2)OCO3)c(C)c1 (configuration not stated),-0.56%
19,Cc1cc2ccccc2n1CCNC(=O)COc1ccc2ccccc2c1,7.21%
20,Cn1nc(-c2ccccc2)c(CSc2cccc(Cl)c2)c1Cl,3.82%
21,O=C1c2cccc(OCC(=O)N3N=C(c4cccs4)CC3c3ccc(F)cc3)c2CCN1Cc1ccccc1 (configuration not stated),-0.98%
